# Read-outs that look alike come from different tables or passages of the source.
# How the values were obtained:
# [1] = tested on: CAMK4; details: concentration: 1 μM, replicates: in singlicate; n = 1
# [2] = tested on: CAMKK1; details: concentration: 1 μM, replicates: in singlicate; n = 1
# [3] = tested on: CAMKK2; details: concentration: 1 μM, replicates: in singlicate; n = 1
# [4] = tested on: CASK; details: concentration: 1 μM, replicates: in singlicate; n = 1
# [5] = tested on: T1, CDC2L1; details: concentration: 1 μM, replicates: in singlicate; n = 1
# T1 construct: gene CDK11B
# [6] = tested on: CDC2L2; details: concentration: 1 μM, replicates: in singlicate; n = 1
# [7] = tested on: T2, CDC2L5; details: n = 1
# T2 construct: gene CDK13
# [8] = tested on: T3, CDK11; details: concentration: 1 μM, replicates: in singlicate; n = 1
# T3 construct: gene CDK19
# [9] = tested on: CDK2; details: concentration: 1 μM, replicates: in singlicate; n = 1
# [10] = tested on: CDK3; details: concentration: 1 μM, replicates: in singlicate; n = 1
# [11] = tested on: CDK4-cyclinD1; details: n = 1
# [12] = tested on: CDK4-cyclinD3; details: n = 1
# [13] = tested on: CDK4; details: n = 1
# [14] = tested on: CDK5; details: concentration: 1 μM, replicates: in singlicate; n = 1
# [15] = tested on: CDK7; details: concentration: 1 μM, replicates: in singlicate; n = 1
# [16] = tested on: CDK8; details: concentration: 1 μM, replicates: in singlicate; n = 1
# [17] = tested on: CDK9; details: concentration: 1 μM, replicates: in singlicate; n = 1
# [18] = tested on: CDKL1; details: concentration: 1 μM, replicates: in singlicate; n = 1
# [19] = tested on: CDKL2; details: concentration: 1 μM, replicates: in singlicate; n = 1
# [20] = tested on: CDKL3; details: concentration: 1 μM, replicates: in singlicate; n = 1
# [21] = concentration: 1 μM, replicates: in singlicate
# 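Further: KINOMEscan kinase panel screen.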
structure (smiles),measurement,setting,value
CS(=O)(=O)Cc1ccc(Nc2nccc(-c3c(-c4cccc(NC(=O)C5CCCCC5)c4)nn4ncccc34)n2)cc1 [GSK350559],%Inh,[1],0%
same,%Inh,[2],0%
same,%Inh,[3],0%
same,%Inh,[4],34%
same,%Inh,[5],0%
same,%Inh,[6],27%
same,%Inh,[7]; 1 µM,30%
same,%Inh,[8],0%
same,%Inh,[9],0%
same,%Inh,[10],0%
same,%Inh,[11]; 1 µM,15%
same,%Inh,[12]; 1 µM,18%
same,%Inh,[13]; 1 µM,18%
same,%Inh,[14],4%
same,%Inh,[15],6%
same,%Inh,[16],0%
same,%Inh,[17],0%
same,%Inh,[18],0%
same,%Inh,[19],5%
same,%Inh,[20],0%
Cc1ccc(NC(=O)Nc2ccccc2F)cc1-c1ccc(C(=O)Nc2ccncc2)cc1 [GSK1398477],%Inh,[1],5%
same,%Inh,[2],15%
same,%Inh,[3],31%
same,%Inh,[4],17%
same,%Inh,[5],8%
same,%Inh,[6],10%
same,%Inh,[7]; [21],0%
same,%Inh,[8],12%
same,%Inh,[9],0%
same,%Inh,[10],24%
same,%Inh,[11]; [21],0%
same,%Inh,[12]; [21],0%
same,%Inh,[13]; [21],0%
same,%Inh,[14],5%
same,%Inh,[15],0%
same,%Inh,[16],19%
same,%Inh,[17],3%
same,%Inh,[18],7%
same,%Inh,[19],30%
same,%Inh,[20],0%
Cc1cccc2c(-c3ccncn3)c(-c3ccc(F)cc3)nn12 [GW515532],%Inh,[1],0%
same,%Inh,[2],0%
same,%Inh,[3],0%
same,%Inh,[4],0%
same,%Inh,[5],0%
same,%Inh,[6],3%
same,%Inh,[7]; [21],0%
same,%Inh,[8],0%
same,%Inh,[9],0%
same,%Inh,[10],3%
same,%Inh,[11]; [21],0%
same,%Inh,[12]; [21],0%
same,%Inh,[13]; [21],0%
same,%Inh,[14],0%
same,%Inh,[15],0%
same,%Inh,[16],10%
same,%Inh,[17],0%
same,%Inh,[18],0%
same,%Inh,[19],13%
same,%Inh,[20],0%
Nc1nccc(-c2c(-c3ccc(F)cc3)ncn2C2CCN(Cc3ccccc3)CC2)n1 [SB-219980],%Inh,[1],13%
same,%Inh,[2],2%
same,%Inh,[3],0%
same,%Inh,[4],0%
same,%Inh,[5],7%
same,%Inh,[6],38%
same,%Inh,[7]; [21],0%
same,%Inh,[8],1%
same,%Inh,[9],0%
same,%Inh,[10],0%
same,%Inh,[11]; [21],0%
same,%Inh,[12]; [21],0%
same,%Inh,[13]; [21],5%
same,%Inh,[14],16%
same,%Inh,[15],13%
same,%Inh,[16],0%
same,%Inh,[17],0%
same,%Inh,[18],0%
same,%Inh,[19],0%
same,%Inh,[20],9%
Cc1ccc(NC(=O)Nc2ccc(Cl)c(C(F)(F)F)c2)cc1-c1ccc(C(=O)Nc2ccncc2)cc1 [GSK1398470],%Inh,[1],0%
same,%Inh,[2],0%
same,%Inh,[3],0%
same,%Inh,[4],0%
same,%Inh,[5],0%
same,%Inh,[6],20%
same,%Inh,[7]; [21],0%
same,%Inh,[8],11%
same,%Inh,[9],0%
same,%Inh,[10],0%
same,%Inh,[11]; [21],0%
same,%Inh,[12]; [21],0%
same,%Inh,[13]; [21],0%
same,%Inh,[14],0%
same,%Inh,[15],0%
same,%Inh,[16],36%
same,%Inh,[17],0%
same,%Inh,[18],86%
same,%Inh,[19],34%
same,%Inh,[20],0%
Cc1ccc(NC(=O)Nc2ccccc2)cc1-c1ccc(C(=O)Nc2ccncc2)cc1 [GSK1398471],%Inh,[1],0%
same,%Inh,[2],0%
same,%Inh,[3],19%
same,%Inh,[4],0%
same,%Inh,[5],0%
same,%Inh,[6],13%
same,%Inh,[7]; [21],0%
same,%Inh,[8],11%
same,%Inh,[9],1%
same,%Inh,[10],0%
same,%Inh,[11]; [21],0%
same,%Inh,[12]; [21],0%
same,%Inh,[13]; [21],0%
same,%Inh,[14],0%
same,%Inh,[15],0%
same,%Inh,[16],0%
same,%Inh,[17],0%
same,%Inh,[18],0%
same,%Inh,[19],23%
same,%Inh,[20],1%
O=C(Nc1n[nH]c2nc(-c3cccs3)c(Br)cc12)C1CC1 [SB-735297],%Inh,[1],0%
same,%Inh,[2],0%
same,%Inh,[3],0%
same,%Inh,[4],13%
same,%Inh,[5],1%
same,%Inh,[6],12%
same,%Inh,[7]; [21],24%
same,%Inh,[8],0%
same,%Inh,[9],77%
same,%Inh,[10],26%
same,%Inh,[11]; [21],0%
same,%Inh,[12]; [21],0%
same,%Inh,[13]; [21],0%
same,%Inh,[14],0%
same,%Inh,[15],16%
same,%Inh,[16],0%
same,%Inh,[17],0%
same,%Inh,[18],34%
same,%Inh,[19],96.4%
same,%Inh,[20],0%
COc1ccc(Nc2nccc(N3CCC(NC(=O)C(C)c4ccc(Cl)cc4)CC3)n2)cc1 (stereo not shown) [GSK1379812],%Inh,[1],0%
same,%Inh,[2],0%
same,%Inh,[3],31%
same,%Inh,[4],3%
same,%Inh,[5],0%
same,%Inh,[6],10%
same,%Inh,[7]; [21],0%
same,%Inh,[8],63%
same,%Inh,[9],0%
same,%Inh,[10],0%
same,%Inh,[11]; [21],0%
same,%Inh,[12]; [21],0%
same,%Inh,[13]; [21],33%
same,%Inh,[14],0%
same,%Inh,[15],0%
same,%Inh,[16],20%
same,%Inh,[17],0%
same,%Inh,[18],4%
same,%Inh,[19],0%
same,%Inh,[20],0%
